Test results: PubChem BioAssay (NCI)
This is part of a sample that, as a whole, favours compounds with a hit. Of some 79,000 tested, about 15% had one in any assay. Calls of active or inactive are those of the source. No stated cut-off is given here; in the data, active means growth inhibition above about 70%; inactive means the rest.

How the values were obtained:
[1] = NCI Yeast Anticancer Drug Screen. Data for the rad52 strain (AID 147);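 further: 0% = growth of vehicle-treated control cultures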; details: S. cerevisiae rad52 mutant growth inhibition, active compounds read high
Outline: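 Compounds are applied to a genetically defined yeast strain lacking normal DNA damage repair, and inhibition of growth is expressed relative to cultures given vehicle only.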

[2] = NCI Yeast Anticancer Drug Screen. Data for the wt1 strain (AID 149);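 further: 0% = growth of vehicle-treated wt1 cultures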; details: S. cerevisiae wt1 strain (SPY 50644) growth inhibition, active compounds read high
Outline: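 Yeast wt1 strain exposed to compounds; growth inhibition measured relative to vehicle-treated controls.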

[3] = NCI Yeast Anticancer Drug Screen. Data for the rad50EPP+ strain (AID 151);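 further: 0% = growth of vehicle-treated control cultures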; details: S. cerevisiae rad50 mutant strain, active compounds read high
Outline: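 Compounds were applied to the rad50EPP+ yeast strain, which bears a defined DNA repair alteration, and growth inhibition was determined relative to vehicle-treated cultures.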

[4] = NCI Yeast Anticancer Drug Screen. Data for the mgt1 strain (AID 153); details: S. cerevisiae mgt1 mutant growth inhibition, active compounds read high
Outline: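 Strain: mgt1 yeast, one of a set carrying defined DNA damage repair or cell cycle control alterations. Compound-treated growth compared with vehicle.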

[5] = NCI Yeast Anticancer Drug Screen. Data for the rad50 strain (AID 155);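 further: 0% = growth of vehicle-only cultures of the same strain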; details: S. cerevisiae rad50 strain growth inhibition, active compounds read high
Outline: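 Yeast carrying a defined DNA repair defect were exposed to test compounds, and growth was compared with vehicle-treated controls to give percent inhibition.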

[6] = NCI Yeast Anticancer Drug Screen. Data for the mec2-1 strain (AID 157); details: S. cerevisiae mec2-1 strain, active compounds read high
Outline: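 Strain: mec2-1 (DNA repair/cell cycle alteration). Compound exposure, then growth measured; inhibition expressed relative to vehicle.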

[7] = NCI Yeast Anticancer Drug Screen. Data for the rad14 strain (AID 159);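 further: 0% = growth of vehicle-treated control cultures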; details: S. cerevisiae rad14 strain growth inhibition, active compounds read high
Outline: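 Yeast cells carrying a defined DNA-repair defect were exposed to compounds, and growth inhibition was calculated relative to vehicle-treated control cultures.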

[8] = NCI Yeast Anticancer Drug Screen. Data for the sgs1 mgt1 strain (AID 161);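 further: 0% = growth of cultures given vehicle only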; details: S. cerevisiae sgs1 mgt1 strain, active compounds read high
Outline: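 Inhibition of yeast growth, normalised to vehicle-treated controls, is reported for a strain bearing genetic alterations in DNA damage repair.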

[9] = NCI Yeast Anticancer Drug Screen. Data for the CLN2oe strain (AID 163);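 further: 0% = growth of vehicle-only control cultures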; details: S. cerevisiae CLN2oe strain, active compounds read high
Outline: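 Growth of a genetically modified yeast strain is measured after compound exposure and compared with cultures given vehicle alone.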

[10] = NCI Yeast Anticancer Drug Screen. Data for the cln2 rad14 strain (AID 165);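 further: 0% = growth equal to vehicle treated cultures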; details: S. cerevisiae cln2 rad14 strain, active compounds read high
Outline: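 Compounds are applied to the cln2 rad14 yeast strain, and growth is then compared with that of vehicle-treated cultures to give inhibition.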

[11] = NCI Yeast Anticancer Drug Screen. Data for the bub3 strain (AID 167); details: S. cerevisiae bub3 mutant strain, active compounds read high
Outline: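 Compounds were applied to a genetically altered yeast strain carrying a cell-cycle control defect. Growth inhibition was scored against vehicle-treated controls.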

[12] = NCI Yeast Anticancer Drug Screen. Data for the wt2 strain (AID 169);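 further: 0% = growth of vehicle-treated yeast cultures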; details: S. cerevisiae wt2 strain growth inhibition, active compounds read high
Outline: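 This strain belongs to a panel of yeast strains with defined genetic alterations in DNA damage repair or cell cycle control. Compounds are applied, and growth inhibition is measured against vehicle-treated cultures.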

[13] = NCI Yeast Anticancer Drug Screen. Data for the mlh1 strain (AID 171);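 further: 0% = growth of vehicle-treated control cultures of the same strain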; details: S. cerevisiae mlh1 strain growth inhibition, active compounds read high
Outline: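 Growth of the mutant yeast strain after compound exposure, expressed as inhibition relative to vehicle-only controls.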

[14] = NCI Yeast Anticancer Drug Screen. Data for the sgs1 strain (AID 173);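 further: 0% = growth of vehicle-only control cultures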; details: S. cerevisiae sgs1 mutant, active compounds read high
Outline: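 Growth of a yeast strain bearing a defined genetic alteration is measured after compound treatment. Inhibition is expressed relative to vehicle-only controls.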

[15] = NCI Yeast Anticancer Drug Screen. Data for the mlh1 rad18 strain (AID 175); details: S. cerevisiae mlh1 rad18 strain growth inhibition, active compounds read high
Outline: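 Read-out is yeast growth inhibition, calculated against vehicle-only controls. The compound was applied to a strain engineered with DNA damage repair alterations.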

[16] = NCI Yeast Anticancer Drug Screen. Data for the rad18 strain (AID 177); details: S. cerevisiae rad18 mutant growth inhibition, active compounds read high
Outline: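 Growth of the mutant yeast strain after compound exposure, normalised to vehicle-only cultures.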

[17] = at 5.0 µM (retest, dose inferred, filed as 0.5)
[18] = at 50.0 µM (retest, dose inferred, filed as 5.0)

Measured: growth inhibition

O=[N+]([O-])c1cc[n+]([O-])c(Cl)c1
inactive: [1]; at 1.2 µM 1% | [1]; at 3.7 µM 12% | [1]; at 11.0 µM 10% | [2]; at 1.2 µM -17% | [2]; at 3.7 µM -26% | [2]; at 11.0 µM -19% | [3]; at 1.2 µM 8% | [3]; at 3.7 µM 14% | [3]; at 11.0 µM 44% | [4]; at 1.2 µM 12% | [4]; at 3.7 µM -4% | [4]; at 11.0 µM 24% | [5]; at 1.2 µM 1% | [5]; at 3.7 µM 9% | [5]; [17] 9% | [5]; at 11.0 µM 28% | [6]; at 1.2 µM 5% | [6]; at 3.7 µM 15% | [6]; [17] -3% | [6]; at 11.0 µM 26% | [7]; at 1.2 µM 1% | [7]; at 3.7 µM 5% | [7]; at 11.0 µM 19% | [8]; [17] 1% | [9]; at 1.2 µM -6% | [9]; at 3.7 µM -4% | [9]; at 11.0 µM 12% | [10]; [17] 10% | [11]; at 1.2 µM -16% | [11]; at 3.7 µM -16% | [11]; [17] 5% | [11]; at 11.0 µM -8% | [12]; at 1.2 µM -55% | [12]; at 3.7 µM -50% | [12]; at 11.0 µM -42% | [13]; at 1.2 µM -11% | [13]; at 3.7 µM 16% | [13]; at 11.0 µM 30% | [14]; at 1.2 µM 8% | [14]; at 3.7 µM 10% | [14]; at 11.0 µM 34% | [15]; [17] 1% | [16]; at 1.2 µM -25% | [16]; at 3.7 µM -21% | [16]; at 11.0 µM -5%
active: [1]; at 33.0 µM 82% | [1]; at 100.0 µM 98% | [2]; at 33.0 µM 100% | [2]; at 100.0 µM 99% | [3]; at 33.0 µM 94% | [3]; at 100.0 µM 98% | [4]; at 33.0 µM 99% | [4]; at 100.0 µM 99% | [5]; at 33.0 µM 100% | [5]; [18] 99% | [5]; at 50.0 µM 99.5% | [5]; at 100.0 µM 100% | [6]; at 33.0 µM 100% | [6]; [18] 99% | [6]; at 50.0 µM 99.7% | [6]; at 100.0 µM 99% | [7]; at 33.0 µM 97% | [7]; at 100.0 µM 100% | [8]; [18] 99% | [8]; at 50.0 µM 99.8% | [9]; at 33.0 µM 79% | [9]; at 100.0 µM 99% | [10]; [18] 98% | [10]; at 50.0 µM 99% | [11]; at 33.0 µM 98% | [11]; [18] 99% | [11]; at 50.0 µM 99.5% | [11]; at 100.0 µM 99% | [12]; at 33.0 µM 99% | [12]; at 100.0 µM 99% | [13]; at 33.0 µM 98% | [13]; at 100.0 µM 99% | [14]; at 33.0 µM 100% | [14]; at 100.0 µM 100% | [15]; [18] 99% | [15]; at 50.0 µM 99.5% | [16]; at 33.0 µM 98% | [16]; at 100.0 µM 99%

COC(=N)c1ccc(O)c(C)c1
active: [11]; [18] 78%
inactive: [1]; at 1.2 µM -3% | [1]; at 3.7 µM -6% | [1]; at 11.0 µM -11% | [1]; at 33.0 µM -16% | [1]; at 100.0 µM -5% | [2]; at 1.2 µM -6% | [2]; at 3.7 µM -5% | [2]; at 11.0 µM -6% | [2]; at 33.0 µM -5% | [2]; at 100.0 µM -3% | [3]; at 1.2 µM -1% | [3]; at 3.7 µM 1% | [3]; at 11.0 µM 5% | [3]; at 33.0 µM 11% | [3]; at 100.0 µM 9% | [4]; at 1.2 µM -4% | [4]; at 3.7 µM -3% | [4]; at 11.0 µM -2% | [4]; at 33.0 µM -3% | [4]; at 100.0 µM -3% | [5]; at 1.2 µM -7% | [5]; at 3.7 µM -19% | [5]; [17] -138% | [5]; at 11.0 µM -6% | [5]; at 33.0 µM 7% | [5]; [18] 10% | [5]; at 50.0 µM 50.4% | [5]; at 100.0 µM 3% | [6]; at 1.2 µM 0% | [6]; at 3.7 µM 0% | [6]; [17] -46% | [6]; at 11.0 µM -1% | [6]; at 33.0 µM 1% | [6]; [18] -21% | [6]; at 50.0 µM 2.2% | [6]; at 100.0 µM 1% | [7]; at 1.2 µM -3% | [7]; at 3.7 µM 0% | [7]; at 11.0 µM -2% | [7]; at 33.0 µM -4% | [7]; at 100.0 µM -1% | [8]; [17] -53% | [8]; [18] -40% | [8]; at 50.0 µM -8.2% | [9]; at 1.2 µM -2% | [9]; at 3.7 µM 3% | [9]; at 11.0 µM 0% | [9]; at 33.0 µM -3% | [9]; at 100.0 µM -6% | [10]; [17] -52% | [10]; [18] -22% | [10]; at 50.0 µM -38.2% | [11]; at 1.2 µM -3% | [11]; at 3.7 µM -5% | [11]; [17] -61% | [11]; at 11.0 µM 0% | [11]; at 33.0 µM -2% | [11]; at 50.0 µM 5.2% | [11]; at 100.0 µM 4% | [12]; at 1.2 µM -2% | [12]; at 3.7 µM 0% | [12]; at 11.0 µM -2% | [12]; at 33.0 µM -4% | [12]; at 100.0 µM -1% | [13]; at 1.2 µM 6% | [13]; at 3.7 µM -6% | [13]; at 11.0 µM -7% | [13]; at 33.0 µM -7% | [13]; at 100.0 µM -7% | [14]; at 1.2 µM -1% | [14]; at 3.7 µM -1% | [14]; at 11.0 µM -1% | [14]; at 33.0 µM -2% | [14]; at 100.0 µM -2% | [15]; [17] -123% | [15]; [18] -74% | [15]; at 50.0 µM -6.9% | [16]; at 1.2 µM -2% | [16]; at 3.7 µM -1% | [16]; at 11.0 µM 1% | [16]; at 33.0 µM 3% | [16]; at 100.0 µM 8%
